From PubChem BioAssay
MCF10A rereplic: induces DNA re-replication in MCF 10a normal breast cells | hit rate 2.9% among 350,000 | AID 624296 | MCF 10A DNA re-replication, Hoechst nuclear intensity, 48 h | Potency, µM (titrated, usually from 46.1 µM), hits mostly activators; note: nearly all actives have a fitted effect of over 50% in size
KB-V1 cytotox: KB-V1 MDR subline cytotoxicity | KB-V1 MDR cells viability, CellTiter-Glo, 72 h | Potency, µM (top dose mostly 46.1 µM), usual class: cytotoxic | hit rate 3.4% among 400,000 | AID 1347076; note: nearly all actives have a fitted effect of over 60% in size
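Potencies derive from concentration-effect curves fitted to normalized luminescence (CellTiter-Glo) of KB-V1 cells treated for 72 h at 37 degrees C in phenol-red-free DMEM containing 10% FBS.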
KB-3-1 cytotox: KB-3-1 parental cell cytotoxicity. hit rate 1.4% among 400,000. KB-3-1 viability, CellTiter-Glo ATP luminescence, 72 h. AID 1347075. Potency, µM (top dose mostly 46.1 µM), most hits filed as cytotoxic; note: nearly all actives have a fitted effect of over 60% in size
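Cytotoxicity in the drug-sensitive parental line KB-3-1 was scored as loss of CellTiter-Glo luminescence following 72 h incubation with compound. Values come from curve fitting of normalized concentration-response data.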
PINK1 expr mod: modulators of PINK1 expression; Potency, µM (series often up to 76.6 µM), most hits filed as activators; hit rate 0.2% among 410,000; AID 624263; PINK1 immunofluorescence, high-content cytometry, 24 h; active = well fitted activation curve with a large enough effect; inconclusive = small, poorly fitted or top-dose-only effect; cell line not stated here; note: nearly all actives have a fitted effect of over 65% in size
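Cells are seeded, rested 12 hours, then given compound at five concentrations or DMSO for 24 hours. After fixation, blocking and antibody staining, PINK1 amount and mitochondrial localization are scored; CCCP serves as control.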
SW480 rereplic: DNA re-replication induction in SW480 cells; SW480 DNA re-replication, Hoechst DNA content imaging, 48 h; Potency, µM (doses to about 46.1 µM), most hits filed as activators; hit rate 1.8% among 340,000; AID 624297; note: nearly all actives have a fitted effect of over 55% in size
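Compounds, transferred as 23 nL by pin tool, were incubated with cells for 48 hr; DNA content per nucleus was then quantified by Hoechst staining and fluorescence plate imaging.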
A number is an active result. A selection: hits, their analogues and other compounds. The true share with any hit is near 6.7%. Unless noted, calls come from the whole dose curve; as a rule, active = well fitted curve in the direction sought with a large enough effect; inconclusive = small, poorly fitted or top-dose-only effect, or another doubt; inactive = no such curve, though single readings can be large; an effect the other way counts as inactive or inconclusive.

O=C(CN1C(=O)C(=O)N(C2CCCC2)C1=O)Nc1ccc(OC(F)F)cc1 was read as MCF10A rereplic inactive, KB-V1 cytotox inactive, KB-3-1 cytotox inactive, PINK1 expr mod inactive and SW480 rereplic inactive.
Cc1ccccc1CC(=O)NC1CCCCCC1 was read as MCF10A rereplic inactive, KB-V1 cytotox inactive, KB-3-1 cytotox inactive, PINK1 expr mod inactive and SW480 rereplic 0.92µM.
CCn1c(SCC(=O)Nc2ccccc2)nc2c(c1=O)SCC2 was read as KB-V1 cytotox inconclusive, KB-3-1 cytotox inactive and PINK1 expr mod inactive.
CCOC(=O)c1c(-c2ccccc2)oc2ccc(OCc3ccccc3Br)cc12 was read as KB-V1 cytotox inactive, KB-3-1 cytotox inactive and PINK1 expr mod inactive.
Screening CCCCc1c(-c2ccccc2F)ncn1CCc1ccccc1OC returned KB-V1 cytotox 15µM, KB-3-1 cytotox inconclusive and PINK1 expr mod inconclusive.
Screening C=CCn1c(SCC)nc2ccccc2c1=O returned KB-V1 cytotox inactive, KB-3-1 cytotox inactive and PINK1 expr mod inactive.
Screening COC(=O)CC1(C(=O)OC)Oc2ccc(Br)cc2C(=O)N1c1cc(Cl)cc(Cl)c1 (configuration not stated) returned MCF10A rereplic inactive, KB-V1 cytotox inconclusive, KB-3-1 cytotox inactive, PINK1 expr mod inactive and SW480 rereplic inactive.
For Cc1nc(NC(=O)COC(=O)C2CC2C)c(Cl)cc1Cl (configuration not stated) the results were MCF10A rereplic inactive, KB-V1 cytotox inconclusive, KB-3-1 cytotox inconclusive, PINK1 expr mod inactive and SW480 rereplic inactive.
For CCOC(=O)N1CCC(NC(=O)C2CCN(C(=O)c3cc4oc(C)cc4n3Cc3c(F)cccc3Cl)CC2)CC1 the results were MCF10A rereplic inactive, KB-V1 cytotox inactive, KB-3-1 cytotox inconclusive, PINK1 expr mod inactive and SW480 rereplic inactive.
For Cc1cccc(C)c1NC(=O)CN the results were MCF10A rereplic inactive, KB-V1 cytotox inconclusive, KB-3-1 cytotox inactive, PINK1 expr mod inactive and SW480 rereplic 18µM.
O=C(N/N=C\C=C\c1ccco1)c1cc(-c2ccc3ccccc3c2)n[nH]1 was read as MCF10A rereplic 7.3µM, KB-V1 cytotox inactive, KB-3-1 cytotox inactive, PINK1 expr mod inconclusive and SW480 rereplic inactive.
For Cn1c(=O)oc2cc(S(=O)(=O)N3CCC(C(=O)N4CCN(c5cccc(Cl)c5)CC4)CC3)ccc21 the results were KB-V1 cytotox inactive, KB-3-1 cytotox inactive and PINK1 expr mod inactive.
`CC(=O)Nc1ccc2c(c1)nc(CCNC(=O)c1ccccc1)n2C` gave MCF10A rereplic inactive, KB-V1 cytotox inactive, KB-3-1 cytotox inactive, PINK1 expr mod inactive and SW480 rereplic inactive.
Screening Cc1ccc(Cn2c(=O)n(C)c(=O)c3sccc32)cc1 returned MCF10A rereplic inactive, KB-V1 cytotox inconclusive, KB-3-1 cytotox inconclusive, PINK1 expr mod inactive and SW480 rereplic inactive.
For C[C@@H](c1ccccc1)N1C[C@H](COCc2ccccc2)Oc2cc(N3CC[C@H](N(C)C)C3)ccc2S1(=O)=O the results were KB-V1 cytotox inconclusive, KB-3-1 cytotox inconclusive and PINK1 expr mod inactive.
Screening CN(CCc1ccccc1)C(=O)c1ccc(NC(=O)Cc2ccc(NC(=O)C3CCN(C(=O)CCc4ccccc4)CC3)cc2)cc1 returned MCF10A rereplic inactive, KB-V1 cytotox inactive, KB-3-1 cytotox inactive, PINK1 expr mod inactive and SW480 rereplic inactive.
For CCCCn1c(SCc2nc(N)nc(N3CCCCC3)n2)nc2c1c(=O)n(C)c(=O)n2C the results were MCF10A rereplic inactive, KB-V1 cytotox 8.2µM, KB-3-1 cytotox inactive, PINK1 expr mod inactive and SW480 rereplic inconclusive.
`COc1cccc(OCc2nc3ncc(Br)cc3[nH]2)c1` gave MCF10A rereplic inactive, KB-V1 cytotox 1µM, KB-3-1 cytotox 5.8µM, PINK1 expr mod inactive and SW480 rereplic inactive.
For COc1cc2c(cc1OC)C(COc1ccc([N+](=O)[O-])cc1)N(C(C)=O)CC2 (configuration not stated) the results were MCF10A rereplic inactive, KB-V1 cytotox inconclusive, KB-3-1 cytotox 16µM, PINK1 expr mod inactive and SW480 rereplic inactive.
For CCN(CC)c1ccc(NC(=O)c2cc(OC)cc(OC)c2)c(C)c1 the results were MCF10A rereplic 2.1µM, KB-V1 cytotox 1.2µM, KB-3-1 cytotox 0.92µM, PINK1 expr mod inactive and SW480 rereplic 4.6µM.
`CCn1cc(CNC(=O)c2cc(COc3ccc(F)cc3Cl)on2)cn1` gave MCF10A rereplic inconclusive, KB-V1 cytotox inconclusive, KB-3-1 cytotox inconclusive, PINK1 expr mod inactive and SW480 rereplic 18µM.
